According to PubChem BioAssay (Tox21):
A number with no mark means an inactive call. Calls follow the shape of the dose curve; as a rule, active = well fitted curve in the direction sought with a large enough effect in the repeat runs; inconclusive = weak or mixed curves; inactive = flat fitted curve, though single readings scatter.

assay: qHTS assay to test for compound auto fluorescence at 535 nm (green) in HEK293 cell free culture (AID 720682); conditions: cell-free medium, green autofluorescence 485/535 nm, active compounds read high; series mostly up to 91.3 µM; activity change: at the top concentration
Procedure, shortened: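 Cell-free medium (DMEM, 10% FBS) receives compound or DMSO by pintool. Plate read directly at Ex 485/Em 535 nm. Signal converted to fluorescein equivalency.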
% is scaled to controls: 0 for no effect and ±100 for the full control effect.

SMILES	activity change
CC/C=C/CCCCCCCCCCOC(C)=O	0.0634%
Cc1ccc(Br)cc1	-0.0521%
O=C(O)/C=C(\CC(=O)O)C(=O)O	-0.122% [at 46 µM]
C=CCON/C(CCC)=C1\C(=O)CC(C)(C)C(C(=O)OC)=C1O	-0.0226%
CCOc1ccccc1OCCN[C@H](C)Cc1ccc(OC)c(S(N)(=O)=O)c1	-0.0285% [at 46 µM]
CCCCCCCCCCCCCCBr	0.0125% [at 95.7 µM]
CCN1CCN(C(=O)N[C@@H](C(=O)N[C@@H]2C(=O)N3[C@@H]2SC(C)(C)[C@H]3C(=O)O)c2ccccc2)C(=O)C1=O	-0.112% [at 46 µM]
CCCCNCC	-0.0422%
C[Si](C)(C)O[Si](O)(O)O	-0.0092%
O=C(CCBr)N1CCN(C(=O)CCBr)CC1	0.0351% [at 46 µM]
Cc1ccccc1OCC(=O)O	0.0377%
C/C(=N\O)c1ccc(OCC(=O)N2CCCCC2)cc1	-0.0535% [at 46 µM]
CC/C=C\CCCCCCCCCCOC(C)=O	0.053%
COCc1nnc(-c2ccc[n+]([O-])c2)n1-c1c(Cl)c(Cl)cc2[nH]c(=O)c(=O)[nH]c12	0.0058%
CC1(C)S[C@@H]2[C@H](NC(=O)Cc3ccccc3)C(=O)N2[C@H]1C(=O)O (tested in a mixture with another compound)	0.0137% [at 46 µM]
CC1=C(O)C(=O)CO1	0.1%
CC(C)C(C)C	-0.0435%
O=C(O)Cc1c(Cl)ccc(Cl)c1Cl	0.0023%

SMILES	activity change
CCC(=O)OCCOc1ccccc1	-0.0016%
N=C(N)S(=O)O	-0.009%
CC(C)(C)C(=O)CCc1ccc(Cl)cc1	0.081%
CC[C@@]1(c2ccccc2)NC(=O)N(C)C1=O	-0.0009% [at 46 µM]
CCCCCCCCS(=O)(=O)O	0.0857%
C=CCCCCCCCCCCCCCC	0.0547% [at 18.6 µM]
N#CC1(N)CCCCC1	0.0678% [at 95.7 µM]
CN(C)c1ccncc1	0.0001%
BrCCOc1ccccc1	0.0249%
O=C1CC2(CCCC2)CC(=O)N1CCNCC1COc2ccccc2O1 (stereo unspecified)	0.0206% [at 46 µM]
CCOC(=O)c1ccc(N(C)C)cc1	0.0049%
N=C(N)N1CCc2ccccc2C1	-0.0147% [at 46 µM]
CNC(C)=O	-0.0212%
C=CCN(CC=C)CC=C	0.0197%
CCCCN1C(=O)c2ccccc2C1=O	-0.0009% [at 95.7 µM]
COc1cc(NS(=O)(=O)c2ccc(N)cc2)ncn1	0.0071% [at 18.6 µM]
NNC(=O)CCCCC(=O)NN	0.0175%

assay: qHTS assay to test for compound auto fluorescence at 590 nm (red) in HEK293 cell free culture (AID 720683); conditions: cell-free medium autofluorescence, Ex540/Em590 red; series mostly up to 91.3 µM; fluorescence, % of fluorescent control: at the top concentration
Procedure, shortened: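 Cell-free wells of DMEM with 10% FBS received compound, and intrinsic fluorescence was read at excitation/emission 540/590 nm. Values expressed as equivalence to Rose Bengal sodium.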

SMILES	fluorescence, % of fluorescent control
Cc1ccc(Br)cc1	0.114%
O=C(O)/C=C(\CC(=O)O)C(=O)O	-0.0375% [at 46 µM]
C=CCON/C(CCC)=C1\C(=O)CC(C)(C)C(C(=O)OC)=C1O	0.0656%
CCOc1ccccc1OCCN[C@H](C)Cc1ccc(OC)c(S(N)(=O)=O)c1	-0.394% [at 46 µM]
CCCCCCCCCCCCCCBr	0.125% [at 95.7 µM]
CCN1CCN(C(=O)N[C@@H](C(=O)N[C@@H]2C(=O)N3[C@@H]2SC(C)(C)[C@H]3C(=O)O)c2ccccc2)C(=O)C1=O	-0.0727% [at 46 µM]
CCCCNCC	0.103%
O=C(CCBr)N1CCN(C(=O)CCBr)CC1	0.187% [at 46 µM]
Cc1ccccc1OCC(=O)O	-0.195%
C/C(=N\O)c1ccc(OCC(=O)N2CCCCC2)cc1	0.155% [at 46 µM]
CC/C=C\CCCCCCCCCCOC(C)=O	0.138%
COCc1nnc(-c2ccc[n+]([O-])c2)n1-c1c(Cl)c(Cl)cc2[nH]c(=O)c(=O)[nH]c12	-0.212%
CC1(C)S[C@@H]2[C@H](NC(=O)Cc3ccccc3)C(=O)N2[C@H]1C(=O)O (tested in a mixture with another compound)	-0.519% [at 46 µM]
CC1=C(O)C(=O)CO1	-0.0695%
CC(C)C(C)C	-0.816%
O=C(O)Cc1c(Cl)ccc(Cl)c1Cl	-0.0455%

SMILES	fluorescence, % of fluorescent control
CCC(=O)OCCOc1ccccc1	-0.0545%
N=C(N)S(=O)O	-0.0332%
CC(C)(C)C(=O)CCc1ccc(Cl)cc1	-0.014%
CC[C@@]1(c2ccccc2)NC(=O)N(C)C1=O	-0.0228% [at 46 µM]
CCCCCCCCS(=O)(=O)O	-0.0654%
C=CCCCCCCCCCCCCCC	-0.342% [at 18.6 µM]
CN(C)c1ccncc1	-0.41%
BrCCOc1ccccc1	0.0892%
O=C1CC2(CCCC2)CC(=O)N1CCNCC1COc2ccccc2O1 (stereo unspecified)	-0.238% [at 46 µM]
CCOC(=O)c1ccc(N(C)C)cc1	0.3%
N=C(N)N1CCc2ccccc2C1	-0.624% [at 46 µM]
C=CCN(CC=C)CC=C	-0.088%
CCCCN1C(=O)c2ccccc2C1=O	0.102% [at 95.7 µM]
COc1cc(NS(=O)(=O)c2ccc(N)cc2)ncn1	-0.0018% [at 18.6 µM]
NNC(=O)CCCCC(=O)NN	0.156%

assay: qHTS assay to test for compound auto fluorescence at 590 nm (red) in HepG2 cell free culture (AID 720684); conditions: cell-free medium autofluorescence, red 540/590 nm; series mostly up to 91.3 µM; fluorescence, % of Rose Bengal: at the top concentration
Procedure, shortened: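 Compounds are added to culture medium (MEM, 10% FBS) lacking cells, then fluorescence is read at excitation 540 nm, emission 590 nm, with Rose Bengal sodium as the equivalency standard.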

SMILES	fluorescence, % of Rose Bengal
CC/C=C/CCCCCCCCCCOC(C)=O	-0.0533%
Cc1ccc(Br)cc1	0.0615%
O=C(O)/C=C(\CC(=O)O)C(=O)O	-0.138% [at 46 µM]
C=CCON/C(CCC)=C1\C(=O)CC(C)(C)C(C(=O)OC)=C1O	-0.0158%
CCOc1ccccc1OCCN[C@H](C)Cc1ccc(OC)c(S(N)(=O)=O)c1	0.0104% [at 46 µM]
CCCCCCCCCCCCCCBr	0.0777% [at 95.7 µM]
CCN1CCN(C(=O)N[C@@H](C(=O)N[C@@H]2C(=O)N3[C@@H]2SC(C)(C)[C@H]3C(=O)O)c2ccccc2)C(=O)C1=O	-0.178% [at 46 µM]
CCCCNCC	0.116%
C[Si](C)(C)O[Si](O)(O)O	0.145%
O=C(CCBr)N1CCN(C(=O)CCBr)CC1	-0.181% [at 46 µM]
Cc1ccccc1OCC(=O)O	-0.101%
C/C(=N\O)c1ccc(OCC(=O)N2CCCCC2)cc1	-0.0274% [at 46 µM]
CC/C=C\CCCCCCCCCCOC(C)=O	0.0113%
COCc1nnc(-c2ccc[n+]([O-])c2)n1-c1c(Cl)c(Cl)cc2[nH]c(=O)c(=O)[nH]c12	0.377%
CC1(C)S[C@@H]2[C@H](NC(=O)Cc3ccccc3)C(=O)N2[C@H]1C(=O)O (tested in a mixture with another compound)	-0.13% [at 46 µM]
CC1=C(O)C(=O)CO1	0.0123%
CC(C)C(C)C	-0.368%
O=C(O)Cc1c(Cl)ccc(Cl)c1Cl	0.0048%

SMILES	fluorescence, % of Rose Bengal
CCC(=O)OCCOc1ccccc1	-0.0236%
N=C(N)S(=O)O	-0.0685%
CC(C)(C)C(=O)CCc1ccc(Cl)cc1	0.115%
CC[C@@]1(c2ccccc2)NC(=O)N(C)C1=O	0.587% [at 46 µM]
CCCCCCCCS(=O)(=O)O	-0.162%
C=CCCCCCCCCCCCCCC	0.0019% [at 18.6 µM]
N#CC1(N)CCCCC1	-0.0919% [at 95.7 µM]
CN(C)c1ccncc1	-0.259%
BrCCOc1ccccc1	0.0411%
O=C1CC2(CCCC2)CC(=O)N1CCNCC1COc2ccccc2O1 (stereo unspecified)	-0.0382% [at 46 µM]
CCOC(=O)c1ccc(N(C)C)cc1	0.0243%
N=C(N)N1CCc2ccccc2C1	-0.0656% [at 46 µM]
CNC(C)=O	-0.0219%
C=CCN(CC=C)CC=C	-0.186%
CCCCN1C(=O)c2ccccc2C1=O	0.0746% [at 95.7 µM]
COc1cc(NS(=O)(=O)c2ccc(N)cc2)ncn1	0.116% [at 18.6 µM]
NNC(=O)CCCCC(=O)NN	-0.109%
